# Laboratory results as given in PubChem BioAssay (EPA / NIEHS).
# The source made the active and inactive calls. How the source made its calls: active means hit-call score of the fitted dose curve at least 0.9, where 1 is the maximum; inactive means score below 0.9.
# Read-out: Interleukin-8 (IL8), CXCL8 (gene 3576)
# Assay: BSK_MyoF_IL8: BioMAP Diversity Plus: MyoF Assay for Interleukin-8 (IL8) Biomarker Activity (AID 2284261)
# Conditions: primary human lung fibroblasts
# Procedure: BSK_MyoF is a cell-based, multiplexed-readout assay that uses lung fibroblasts, […], with measurements taken at 24 hours after chemical dosing in a microplate: 96-well plate.BSK_MyoF_IL8 is an assay component measured in the BSK_MyoF assay. It measures IL-8 antibody related to regulation of gene expression using ELISA technology.Data from the assay component BSK_MyoF_IL8 was analyzed at the endpoint, BSK_MyoF_IL8, in the positive analysis fitting direction relative to DMSO as the negative control and baseline of activity. Using a type of binding reporter, gain or loss-of-signal activity can be used to understand protein changes. To generalize the intended target to other relatable targets, this assay endpoint is annotated to the 'cytokine' intended target family, where the subfamily is 'interleukins'.
# The levels of cell surface (or secreted, indicated by the prefix "s") biomarker endpoints were measured by ELISA. Overt cytotoxicity to cells in confluent adherent cultures (all systems other than the BT system) was assessed by measuring total protein levels using sulforhodamine B (SRB) staining in parallel cultures at the time of biomarker measurements, indicated as SRB endpoints. For proliferation assays for adherent cell types, individual cell types are cultured at sub-confluence and relative cell numbers quantified by SRB staining at time points optimized for each system (48 h: 3C and CASM3C systems; 72 h: BT and HDF3CGF systems; 96 h: SAg system). SRB was performed by staining cells with 0.1% SRB after fixation with 10% TCA and reading wells at 560 nm.Viability and proliferation of PBMC (T cells) was quantified by Alamar Blue reduction for the SAg and BT systems. For PBMC viability (referred to as PBMC Cytotoxicity within the assay endpoint names), cells were plated (75,000/well in a 96-well plate) and then chemical samples added for 1 h before addition of activators, SEB and TSST-1 (20 ng/mL final concentration each). Cells were incubated for 90 h. Then, Alamar Blue (20 uL/well) (Invitrogen, Cat DAL1100) was added for 6 h, and the plates were read with a fluorescence microplate reader at 546/580 nm (excitation/emission). For PBMC proliferation, cells were plated and activated as above but incubated for only 16 h prior to addition of Alamar Blue. Plates were read after 6 h.
SMILES,AC50,outcome
CCCCCCCCCCCCCCCCCC[N+](C)(C)C,8.89 µM (active),
CCCCCCCCCCC1CO1 (stereo not given),,inactive
CCCCCCC(O)CCCCCCCCCCC(=O)OC (stereo not given),,inactive
Oc1cccc2ccccc12,6.06 µM (active),
CN(C)c1ccc(C(c2ccccc2)c2ccc(N(C)C)cc2)cc1,,inactive
Cc1cc(-n2nc3ccc(Cl)cc3n2)c(O)c(C(C)(C)C)c1,,inactive
CC[N+](CC)(CC(=O)Nc1c(C)cccc1C)Cc1ccccc1,,inactive
CN(C)CCC(c1ccc(Cl)cc1)c1ccccn1 (stereo not given),,inactive
CC(C)CC(=O)CC(C)CC(C)C (stereo not given),,inactive
Cc1cccnc1,,inactive
CCCCCCCCCC/C=C/C1CC(=O)OC1=O (stereo not given),,inactive
COC(=O)/C=C\C(=O)OC,,inactive
Sc1nc2ccccc2s1,,inactive
OC(C(F)(F)F)(C(F)(F)F)C(O)(C(F)(F)F)C(F)(F)F,,inactive
O=C(C(=O)c1ccccc1)c1ccccc1,,inactive
